# Compound activity from PubChem BioAssay.
# GRK2 aptamer HTS = inhibitors of human GRK2 displacing RNA aptamer. P25098. bead flow cytometry, FAM-aptamer displacement from GRK2. inhibition of aptamer binding, % at 10 µM. hit rate 0.59% among 330,000;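 active = inhibition of aptamer binding above 40%, roughly 3 SD of noise, on plates passing a quality check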;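 note: median bead fluorescence of bound FAM aptamer so fluorescent compounds give negative values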
# Target sequence (P25098 whole entry, looked up): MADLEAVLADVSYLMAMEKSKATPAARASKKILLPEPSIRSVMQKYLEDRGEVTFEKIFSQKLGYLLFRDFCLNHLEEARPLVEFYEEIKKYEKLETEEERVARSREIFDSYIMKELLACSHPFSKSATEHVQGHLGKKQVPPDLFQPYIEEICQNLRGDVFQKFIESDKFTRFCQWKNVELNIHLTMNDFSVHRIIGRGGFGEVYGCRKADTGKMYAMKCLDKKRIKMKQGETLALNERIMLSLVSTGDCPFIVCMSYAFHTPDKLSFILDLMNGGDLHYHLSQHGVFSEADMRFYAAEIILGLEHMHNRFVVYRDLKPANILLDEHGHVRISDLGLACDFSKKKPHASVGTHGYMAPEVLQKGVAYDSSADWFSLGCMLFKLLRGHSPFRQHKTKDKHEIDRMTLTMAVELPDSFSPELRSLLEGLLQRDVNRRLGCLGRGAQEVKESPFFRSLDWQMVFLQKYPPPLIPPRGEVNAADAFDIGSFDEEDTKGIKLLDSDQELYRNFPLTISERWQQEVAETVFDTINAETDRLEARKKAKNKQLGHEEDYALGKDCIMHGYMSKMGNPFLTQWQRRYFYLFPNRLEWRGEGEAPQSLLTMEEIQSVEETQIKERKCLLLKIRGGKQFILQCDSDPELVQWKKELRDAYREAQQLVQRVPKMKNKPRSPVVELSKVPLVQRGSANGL
# HDAC3 inhib = human HDAC3 inhibition. O15379. recombinant HDAC3, fluorogenic peptide/trypsin coupled, fluorescence. inhibition, % at 8.3 µM. hit rate 0.15% among 320,000; in the data active = inhibition above about 26%, passing the limit was not always enough; inconclusive = no clear call, values can overlap the other calls
# Cardio protect = modulators protecting cardiomyocytes from myocardial damage. H9c2 cardiomyocytes, H2O2 injury protection, ATPLite, 2 h. protection from H2O2 cell death, % at 20 µM. hit rate 0.63% among 360,000. AID 588492;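 active = compounds giving at least 50% protection of heart cells from peroxide-induced death in the single-dose screen, raw or plate-pattern-corrected value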;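 note: 0% = DMSO wells with peroxide and 100% = DMSO wells without peroxide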
# Neddyl block = inhibitors of human cullin neddylation; hit rate 0.58% among 360,000; TR-FRET cullin neddylation, biochemical; P61081+Q13564; inhibition, % at 25 µM; in the data active = inhibition above about 36%
# * = called active by the depositor; ? = inconclusive; nt = not tested or not shown. Most compounds without a hit are left out; they make up all but 1.8% or so of the library.
SMILES,GRK2 aptamer HTS,HDAC3 inhib,Cardio protect,Neddyl block
COc1ccc(-c2cn3cccnc3n2)cc1NC(=O)c1ccc(Br)o1,0,-2,58*,nt
COc1cc(/C=N/NC(=O)c2cccnc2)ccc1OS(=O)(=O)c1cc(C)ccc1C,4,-2,62*,3
CC1CC(C)(C)CC2(C1)NC(=O)N(CC(=O)N(C)Cc1nc3ccccc3c(=O)[nH]1)C2=O (stereo not drawn),5,23,25,12
COC(=O)NNC(=O)c1ccc(C)c(Br)c1,80*,-6,4,10
Cc1cccc(N2CCN(S(=O)(=O)c3ccc4c(c3)CCCN4C(=O)C3CCC3)CC2)c1C,0,?,1,-1
O=C(CCCN1C(=O)/C(=C\c2cccs2)SC1=S)Nc1ccc(O)cc1C(=O)O,0,6,-1,-50
CCOC(=O)c1c(NC(=O)CN2C(=O)NC3(CCC(C)CC3)C2=O)sc(C(=O)N(C)C)c1C (stereo not drawn),3,2,1,-3
O=S(=O)(O)c1cc(O)c2cc(Nc3ccccc3)ccc2c1,nt,nt,0,44*
Cc1ccc(C(C(=O)NCc2ccccc2)N(Cc2cccs2)C(=O)c2ccc3c(c2)OCCO3)cc1 (stereo not drawn),0,1,56*,-2
CCOC(=O)C1=C(C)NC(C)=C(C(=O)OCC)C1C(=O)OCC(N)=O,1,-4,0,17
CCc1nnc(N/N=C/c2cc(Br)c(O)cc2O)n1N,0,6,-5,-3
NC(=O)c1cc2ccccc2o/c1=N\NC(=O)c1ccc(F)cc1,3,1,64*,-35
Cc1nc2c(C#N)cnn2c2c1CCN(Cc1ccccc1)N2C,1,-1,6,16
N#CCSc1nc2cc(C(=O)N3CCC(C(N)=O)CC3)ccc2c2nc3ccccc3n12,0,-7,52*,5
CC(=O)Nc1cc(-c2ccc(C(=O)N3CCOCC3)cc2)cn2c(-c3ccc(C(C)=O)cc3)cnc12,nt,nt,76*,22
O=C(Nc1cccc(S(=O)(=O)N2CCCCC2)c1)c1ccccc1NS(=O)(=O)c1ccc(F)cc1,1,-3,-14,nt
COc1cc(C(=O)Nc2cccc(-c3nnc(-c4ccco4)o3)c2)ccc1OC(C)=O,7,5,79*,5
CC(=O)NS(=O)(=O)c1ccc(NC(=O)CC23CC4CC(CC(Br)(C4)C2)C3)cc1,1,4,-2,-3
O=C1c2ccccc2C(c2nnnn2Cc2ccccc2)N1Cc1cccs1 (stereo not drawn),nt,nt,nt,-4
O=C(N/N=C/c1cc([N+](=O)[O-])ccc1O)C(O)(c1ccccc1)c1ccccc1,4,1,61*,-29
CC(C)C[C@H](NC(=O)c1[nH]cnc1C(=O)Nc1ccc(CNC(=O)OC(C)(C)C)cc1)C(=O)OCc1ccccc1,0,3,-6,17
COc1ccc(N(CC(=O)Nc2cccc(C(C)=O)c2)S(=O)(=O)c2ccc(NC(C)=O)cc2)cc1,1,15,73*,3
O=c1cc(CN2CCN(S(=O)(=O)c3ccc4c(c3)OCCO4)CC2)c2ccc(O)cc2o1,0,-96,25,nt
Cc1ccc(C)c(S(=O)(=O)N2CCN(C(=O)CCc3nc4ccccc4c(=O)[nH]3)CC2)c1,2,0,57*,6
O=C(CSC1=NNC(c2ccccn2)S1)Nc1ccc(C(F)(F)F)cc1 (stereo not drawn),2,11,38,-7
SMILES,GRK2 aptamer HTS,HDAC3 inhib,Cardio protect,Neddyl block
CC1(C)CC(=O)c2c(nc3ccccc3c2N)C1,0,-7,4,23
Cc1c(Br)c(C(F)(F)F)nn1CC(=O)NCCCn1ccnc1,1,0,-5,0
Fc1ccc(COc2cccc(CNCc3ccncc3)c2)cc1,1,-1,-26,10
CC[C@]12c3[nH]c4cc(-c5ccco5)ccc4c3CCN1C(=O)[C@@H](CC(=O)NCCN1CCOCC1)C[C@@H]2C(=O)N1CCN(C(=O)c2ccco2)CC1,2,nt,3,nt
COc1ccccc1-c1c(C)oc2cc(OC(=O)c3ccco3)ccc2c1=O,1,31*,-3,nt
CC1=C(CC[C@@H](C)CO)OC2CC3C4CCC5CC(O)CCC5(C)C4CC(=O)C3(C)C12 (stereo partly drawn),0,8,50*,-5
c1ccc2c(c1)nc(N1CCCCCC1)c1nncn12,nt,nt,9,9
O=C(CCCN1C(=O)/C(=C/c2cccs2)SC1=S)NNC(=O)c1ccccc1O,0,-1,60*,-16
CCOC(=O)C(Cc1ccc(NC(=O)/C(=C/c2ccc(OC(C)=O)cc2)NC(C)=O)cc1)N1C(=O)c2ccccc2C1=O (stereo not drawn),0,5,59*,-10
COc1ccc(OC)c(/C=C/C(=O)OCC(=O)NC2CCCCCCC2)c1,3,-4,-7,59*
COc1cc(-c2nc(C(=O)NCC3CCCO3)cc3c2[nH]c2ccccc23)cc(OC)c1OC (stereo not drawn),0,-3,38,44*
CCOc1c(Cl)cc(CNCC(C)C)cc1Cl,1,5,-4,-5
Cc1nnc(NC(=O)CSc2nccn2Cc2ccccc2)s1,86*,-2,-1,7
CN1CCC(N(C)C(=O)CCc2nc3ccccc3c(=O)[nH]2)CC1,2,5,78*,1
CCOc1ccccc1NC(C)C(=O)Nc1cc(C(F)(F)F)ccc1N1CCOCC1 (stereo not drawn),0,4,-5,-2
COc1ccc2ccc3c(c2c1)N=CC1(O3)N(C)c2ccccc2C1(C)C (stereo not drawn),2,-6,-3,43*
Cc1c([N+](=O)[O-])c(C(=O)NC2CCCCC2)nn1C,2,-12,3,5
CC(=O)c1cccc(-c2cnc3c(NC=O)cc(-c4ccccc4F)cn23)c1,nt,nt,59*,0
CC(OC(=O)Cn1[nH]c(=O)c2ccccc2c1=O)C(=O)Nc1ccccc1[N+](=O)[O-] (stereo not drawn),0,-1,79*,-2
O=C(c1ccccc1)n1nnc2ccccc21,8,96*,9,2
COc1cc(OC)cc(-c2cc3nc(C)c(CCC(=O)Nc4nc(C)cs4)c(C)n3n2)c1,0,-10,64*,nt
COc1ccc(C2c3[nH]c4ccccc4c3C[C@H]3C(=O)N(C4CCN(Cc5ccccc5)CC4)CC(=O)N23)c(OC)c1 (stereo partly drawn),0,0,6,-7
CCc1ccccc1NC(=O)CCS(=O)(=O)c1ccc(C)cc1,0,7,0,5
CC(Oc1ccc2ccc(=O)oc2c1)C(=O)N1CCOCC1 (stereo not drawn),0,-17,1,53*
CC(=O)Nc1ccc(C(=O)Nc2nc(-c3ccccn3)cs2)cc1,1,0,70*,-15
COc1ccc2c(c1OC)c(=O)n1c3ccc(OC(C)C(=O)NCCN4CCOCC4)cc3c3ccnc2c31 (stereo not drawn),2,-36,53*,nt
CCc1cc2c(=O)oc(-c3ccccc3F)nc2s1,0,69*,5,nt
Cc1ccc(NC(=O)CSc2nc3ccccc3c(=O)n2CCCN2CCCCC2)cc1Cl,0,6,-12,9
Cc1noc(C)c1C(=O)N1CCC1(C)C(=O)NS(=O)(=O)c1ccc(Cl)cc1 (stereo not drawn),nt,nt,8,5
N#Cc1ccc(OCC(=O)OCC(=O)N2CCc3ccccc32)cc1,nt,nt,-7,5
